# Test results as given in PubChem BioAssay (NCI).
# This is part of a sample that, as a whole, favours compounds with a hit. Of some 83,000 tested, about 20% had one in any assay.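 Testing used 96-well plates and a 48-hour single-concentration exposure. Example: -40 means 40% of the starting cells died.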 Values without a mark were called inactive. Activity calls are given as the source filed them.
# System: U251 CNS
# Experiment: NCI-60 one-dose screen, 48 h (100 = growth as untreated, 0 = no growth, -100 = all killed)
# Conditions: 10 µM unless noted
# Experimental: Growth inhibition of the U251 human tumor cell line is measured as a screen for anti-cancer activity. Cells are grown in 96 well plates and exposed to the test compound for 48 hours. Compounds are tested at a single concentration, which is 10^-5 M for most compounds. The reported endpoint is percent growth (GI% or GIPRCNT), where numbers from 0 - 100% represent growth inhibition, and numbers from -100% - 0 represent cell death. For example, a value of 40 represents 60% growth inhibition. A value of 0 means no net growth occurred over the course of the experiment. A value of -40 indicates 40% of cells at the beginning of the experiment died by the end of the experiment. A value of -100 means all cells are dead at the end of the experiment.
# NCI-60 Human Tumor Cell Lines Screen was performed using the standard one-dose NCI protocol, which is described in more detail at https://dtp.cancer.gov/discovery_development/nci-60/default.htm.
# Compounds with GIPRCNT values below 10 were considered active. Activity score was based on GIPRCNT using the following formula: […]
# Score is 0 for GIPRCNT values of 100 or above, 50 for GIPRCNT values of 0, and 100 for GIPRCNT values of -100.
row,SMILES,growth
1,O=C1OC(c2ccc(-c3ccccc3)cc2)=C/C1=C/C=C/c1ccccc1,100%
2,O=C(Nc1ccc(-n2ccc3c(NC(=O)c4ccccc4)ncnc32)cc1)Nc1cccc(Cl)c1Cl,-80% (active)
3,O=C(/C=C/c1ccco1)c1cccc(Nc2nc(Nc3ccccc3)nc(Nc3ccccc3)n2)c1,77.1%
4,COc1cc(NC(=O)c2cc(OC)c3ccn(C)c3c2)cc2c1C[C@]1(C)CC[C@@H](O)C(C)(C)[C@H]1O2,43.1%
5,O=C(Nc1ccccc1F)Nc1ccccc1Cl,92.3%
6,CCCCCCCC(=O)SCC/C=C/[C@@H]1CC(=O)NCc2nc(cs2)C2=N[C@@](C)(CS2)C(=O)N[C@@H](C(C)C)C(=O)N1,-33.5% (active)
7,O=C1C(SCCO)=C(SCCO)C(=O)N1c1ccc(-c2ccccc2)cc1,60.2%
8,S=c1ssnc1-c1ccccn1,28.9%
9,CCN(CC)c1ccc(C2CC(c3cc(OC)c(OC)c(OC)c3)=NN2)cc1 (stereo not given),33%
10,Cc1ccc2nc(-c3ccc(-n4on4-c4ccc(/C=C/c5ccc(-n6on6-c6ccc(-c7nc8ccc(C)cc8s7)cc6)cc5S(=O)(=O)O)c(S(=O)(=O)O)c4)cc3)sc2c1,115%
11,CCc1ccc(C2=C/C(=C/c3ccc(Cl)cc3)C(=O)N2CCc2ccc(S(N)(=O)=O)cc2)cc1,25.1%
12,C#C[C@@]1(O)[C@@H](CO)O[C@@H](n2cc(C(F)(F)F)c3c(N)ncnc32)[C@@H]1O,6.37% (active)
13,COc1cc(Cn2cc3c(c2)-c2onc(CO)c2CC3)cc(OC)c1OC,97.6%
14,O=C(Nc1ccc(F)cc1)Nc1ccc(Cl)c([N+](=O)[O-])c1,15.5%
15,COc1ccccc1N1CCN(CCCOc2ccc(OCCCN3CCN(c4ccccc4OC)CC3)c(C(=O)c3cc(OC)c(OC)c(OC)c3)c2)CC1,118%
16,O=[N+]([O-])c1cccc(C(c2ccccc2)c2ccccc2)c1,90.9%
17,O=c1nc(N2CCOCC2)oc2c(-c3cccc4ccccc34)cccc12,85.8%
18,COc1ccc2c(c1)nnn1c3ncccc3c(N=O)c21,-64.4% (active)
19,CCCC(C)(C)COC(=O)c1cccc(N)c1,89.1%
20,CO[C@H]1/C=C/C=C/C=C/C[C@H](OC(=O)[C@@H](C)NC(=O)C2CCCCC2)[C@H](C)[C@@H](O)/C(C)=C\CCC2=CC(=O)C=C(NC(=O)C1)C2=O,-19.6% (active)

row,SMILES,growth
1,Nn1c(SCC(=O)Nc2cc(Cl)c(Cl)cc2Cl)nnc1-c1cc(F)c(Cl)cc1Cl,114%
2,CN(C)c1ccc(/C=c2\s/c(=C\C(=O)C(C)(C)C)[nH]c2=O)cc1,94.1%
3,COc1ccc(C2CC(c3cc(Cl)c(C)cc3OC)=NN2c2ccc(S(N)(=O)=O)cc2)cc1OC (stereo not given),78.4%
4,COc1cc(C(=O)N2CCN(C(=O)c3cc(OC)c(OCc4ccccc4)cc3N)CC2)c(N)cc1OCc1ccccc1,115%
5,COC(=O)c1ccc(NC(N)=NCC(C)(C)COc2ccc(C(F)(F)F)cc2)nc1,40.1%
6,CCc1cccc(-c2ccccc2)c1,106%
7,C#CC(=O)/C=C/CCCCCCC#CC(=O)CCC(=O)C#CCCCCCC/C=C/C(=O)C#C,18%
8,C=C1C(=O)O[C@H]2[C@H]1CC/C(C(=O)Nc1ccc(OC)c(C(N)=O)c1O)=C\CC[C@@]1(C)O[C@@H]21,82.2%
9,CC(=O)Nc1ccc(OC(=O)c2ccccc2O)cc1,99.3%
10,CCc1c(C)c2cc(-n3c(-c4ccc(OC)cc4)csc3=N)c(O)c(C)c2oc1=O,10.8%
11,O=C(O)c1ccc(-n2cc(/C=N/Nc3ccc(F)cc3)c(-c3cccc(C(F)(F)F)c3)n2)cc1,84.9%
12,C=C1C(=O)O[C@H]2[C@H]1CC/C(COC(=O)OC/C1=C/CC[C@@]3(C)O[C@H]3[C@H]3OC(=O)[C@@H](CN(C)C)[C@@H]3CC1)=C\CC[C@@]1(C)O[C@@H]21,60.6%
13,COc1cc(/C=C/C(=O)c2c(C)n([O-])c3cc(C)c(C)cc3[n+]2=O)cc(OC)c1OC,45.8%
14,COc1ccc(-c2ccc(NC(=O)Nc3ccc(Cl)c(C(F)(F)F)c3)c(C)n2)cc1,33.6%
15,COc1ccc(C(=O)NC(=O)Nc2ccc3c(c2)NC(=O)/C3=C\c2[nH]c(C)c(CCC(=O)O)c2C)c(F)c1,0.371% (active)
16,O=C1c2ccccc2OC=C(c2ccccc2)N1CCCCN1CCCCC1,30.3%
17,N#Cc1c(N)nc(Cl)c(C#N)c1C(=O)c1ccccc1,30.1%
18,NC(=S)NNC1CCCCC1,93.6%
19,COc1cc2c(/C=C3/C(=O)Nc4ccc(O)cc43)c(Cl)n(Cc3cc(OC)c(OC)c(OC)c3)c2cc1C,32.2%
20,CS(=O)(=O)Nc1cccc(-c2ccc3ncnc(Nc4cncc(Cl)c4)c3c2)c1,23.8%
